In the supplement of paper PMC12669032:

Experiments:
Test in all cases: growth AUC relative to DMSO control (median of replicates) (fraction); higher = more growth (less inhibition), active = hit call of the paper
Settings in all cases: 20 µM; 24 h;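 active = AUC reduced over 20% with Padj below 0.05 in at least 2 of 3 replicates; inactive = otherwise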
Coprococcus comes = test system: Coprococcus comes
Procedure, shortened: (§1)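 Starting at OD600 0.05, gut bacterial monocultures in mGAM were grown anaerobically at 37 °C with 20 µM compound (1% DMSO) under pierced gas-permeable seals. OD600 was read every hour for 24 h, and the lowest OD of each curve was set to 0. Area under the growth curve was normalised to the plate median of solvent-only wells, or to row and column medians on the industrial chemical plate, and the median of three biological replicates grown on separate days is given.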

Escherichia coli ED1a = test system: Escherichia coli ED1a
Procedure, shortened: as §1

Escherichia coli IAI1 = test system: Escherichia coli IAI1
Procedure, shortened: as §1

Eubacterium rectale = test system: Eubacterium rectale
Procedure, shortened: as §1

[1] = test system: Fusobacterium nucleatum subsp. animalis
Procedure, shortened: as §1

Lactobacillus gasseri = test system: Lactobacillus gasseri
Procedure, shortened: as §1

Lactobacillus paracasei = test system: Lactobacillus paracasei
Procedure, shortened: as §1

Odoribacter splanchnicus = test system: Odoribacter splanchnicus
Procedure, shortened: as §1

[2] = test system: Parabacteroides distasonis
Procedure, shortened: as §1

Parabacteroides merdae = test system: Parabacteroides merdae
Procedure, shortened: as §1

Roseburia intestinalis = test system: Roseburia intestinalis
Procedure, shortened: as §1

Streptococcus salivarius = test system: Streptococcus salivarius
Procedure, shortened: as §1

Measured: growth AUC

CNC(=O)O/N=C(\C)SC
inactive: Coprococcus comes 0.981 | Escherichia coli ED1a 0.979 | Escherichia coli IAI1 1.01 | Eubacterium rectale 1.01 | [1] 0.985 | Lactobacillus gasseri 1.02 | Lactobacillus paracasei 0.967 | Odoribacter splanchnicus 0.992 | [2] 0.986 | Parabacteroides merdae 1 | Roseburia intestinalis 0.994 | Streptococcus salivarius 0.973

O=S1OCC2C(CO1)C1(Cl)C(Cl)=C(Cl)C2(Cl)C1(Cl)Cl (stereo not given)
inactive: Coprococcus comes 1.03 | Escherichia coli ED1a 1.02 | Escherichia coli IAI1 1.04 | Eubacterium rectale 1.08 | [1] 1.13 | Lactobacillus gasseri 0.763 | Lactobacillus paracasei 1.05 | Odoribacter splanchnicus 1.03 | [2] 1.1 | Parabacteroides merdae 0.951 | Roseburia intestinalis 0.988 | Streptococcus salivarius 0.977

CCCCC(CC)COC(=O)c1ccccc1C(=O)OCC(CC)CCCC (stereo not given)
inactive: Coprococcus comes 0.999 | Escherichia coli ED1a 0.983 | Escherichia coli IAI1 0.977 | Eubacterium rectale 1.02 | [1] 1 | Lactobacillus gasseri 0.892 | Lactobacillus paracasei 1.07 | Odoribacter splanchnicus 1.1 | [2] 0.985 | Parabacteroides merdae 0.965 | Roseburia intestinalis 0.971 | Streptococcus salivarius 0.967

O=C(NC(=O)c1c(F)cccc1F)Nc1ccc(Cl)c(Oc2ncc(C(F)(F)F)cc2Cl)c1
inactive: Coprococcus comes 0.98 | Escherichia coli ED1a 0.999 | Escherichia coli IAI1 1.01 | Eubacterium rectale 0.951 | [1] 1.1 | Lactobacillus gasseri 1.16 | Lactobacillus paracasei 0.815 | Odoribacter splanchnicus 1.13 | [2] 1.02 | Parabacteroides merdae 0.991 | Roseburia intestinalis 1 | Streptococcus salivarius 1.02

CCCCCCCCSC(=O)Oc1cc(Cl)nnc1-c1ccccc1
inactive: Coprococcus comes 0.98 | Escherichia coli ED1a 0.976 | Escherichia coli IAI1 0.972 | Eubacterium rectale 0.868 | [1] 0.914 | Lactobacillus gasseri 1.02 | Lactobacillus paracasei 1.04 | Odoribacter splanchnicus 0.905 | [2] 0.99 | Parabacteroides merdae 0.967 | Roseburia intestinalis 1.06 | Streptococcus salivarius 0.963

COc1cc(OC)nc(NC(=O)[N-]S(=O)(=O)c2ncccc2OCC(F)(F)F)n1.[Na+]
inactive: Coprococcus comes 0.957 | Escherichia coli ED1a 0.993 | Escherichia coli IAI1 0.982 | Eubacterium rectale 1.04 | [1] 1.08 | Lactobacillus gasseri 0.9 | Lactobacillus paracasei 1.04 | Odoribacter splanchnicus 0.932 | [2] 1.03 | Parabacteroides merdae 0.974 | Roseburia intestinalis 1.01 | Streptococcus salivarius 0.885

Clc1ccc(C2(Cn3cncn3)OCCO2)c(Cl)c1
inactive: Coprococcus comes 0.966 | Escherichia coli ED1a 0.98 | Escherichia coli IAI1 0.979 | Eubacterium rectale 1.03 | [1] 0.988 | Lactobacillus gasseri 0.937 | Lactobacillus paracasei 0.946 | Odoribacter splanchnicus 0.923 | [2] 1.01 | Parabacteroides merdae 0.954 | Roseburia intestinalis 0.948 | Streptococcus salivarius 0.915

CCCCCCCC(=O)Oc1c(I)cc(C#N)cc1I
inactive: Coprococcus comes 0.995 | Escherichia coli ED1a 0.985 | Escherichia coli IAI1 0.896 | Eubacterium rectale 1.09 | [1] 1.16 | Lactobacillus gasseri 0.89 | Lactobacillus paracasei 1.01 | Odoribacter splanchnicus 0.91 | [2] 0.91 | Parabacteroides merdae 0.908 | Roseburia intestinalis 0.957 | Streptococcus salivarius 0.805

CCCCC(C#N)(Cn1cncn1)c1ccc(Cl)cc1 (stereo not given)
inactive: Coprococcus comes 1.02 | Escherichia coli ED1a 0.966 | Escherichia coli IAI1 0.97 | Eubacterium rectale 1.01 | [1] 1.02 | Lactobacillus gasseri 0.965 | Lactobacillus paracasei 0.916 | Odoribacter splanchnicus 1.04 | [2] 1.02 | Parabacteroides merdae 0.988 | Roseburia intestinalis 0.94 | Streptococcus salivarius 0.993

Cc1c(F)c(F)c(COC(=O)[C@@H]2[C@H](/C=C(\Cl)C(F)(F)F)C2(C)C)c(F)c1F (mixture of isomers)
inactive: Coprococcus comes 0.956 | Escherichia coli ED1a 1 | Escherichia coli IAI1 0.993 | Eubacterium rectale 1.01 | [1] 1 | Lactobacillus gasseri 0.897 | Lactobacillus paracasei 0.956 | Odoribacter splanchnicus 1.04 | [2] 0.976 | Parabacteroides merdae 0.994 | Roseburia intestinalis 0.986 | Streptococcus salivarius 0.993

Cc1ccc(NC(=O)N(C)C)cc1Cl
inactive: Coprococcus comes 0.996 | Escherichia coli ED1a 0.985 | Escherichia coli IAI1 0.982 | Eubacterium rectale 0.965 | [1] 0.916 | Lactobacillus gasseri 1.12 | Lactobacillus paracasei 0.954 | Odoribacter splanchnicus 1.02 | [2] 1.05 | Parabacteroides merdae 0.972 | Roseburia intestinalis 1.02 | Streptococcus salivarius 1.02

COP(=O)(OC)Oc1ccc([N+](=O)[O-])cc1
inactive: Coprococcus comes 1.07 | Escherichia coli ED1a 1.03 | Escherichia coli IAI1 0.996 | Eubacterium rectale 1.17 | [1] 1.09 | Lactobacillus gasseri 0.998 | Lactobacillus paracasei 1.02 | Odoribacter splanchnicus 0.954 | [2] 0.981 | Parabacteroides merdae 1.02 | Roseburia intestinalis 1.04 | Streptococcus salivarius 1.03

COCc1cnc(C2=NC(C)(C(C)C)C(=O)N2)c(C(=O)O)c1 (stereo not given)
inactive: Coprococcus comes 0.971 | Escherichia coli ED1a 1 | Escherichia coli IAI1 0.982 | Eubacterium rectale 1.09 | [1] 1.05 | Lactobacillus gasseri 0.91 | Lactobacillus paracasei 0.934 | Odoribacter splanchnicus 1.05 | [2] 1.03 | Parabacteroides merdae 0.987 | Roseburia intestinalis 0.978 | Streptococcus salivarius 0.977

CNC(=O)c1cc(Cl)cc(C)c1NC(=O)c1cc(Br)nn1-c1ncccc1Cl
inactive: Coprococcus comes 0.991 | Escherichia coli ED1a 0.988 | Escherichia coli IAI1 0.995 | Eubacterium rectale 0.961 | [1] 0.867 | Lactobacillus gasseri 1.03 | Lactobacillus paracasei 0.961 | Odoribacter splanchnicus 0.926 | [2] 1.01 | Parabacteroides merdae 0.98 | Roseburia intestinalis 0.957 | Streptococcus salivarius 0.99

CCNc1nc(Cl)nc(NC(C)C)n1
inactive: Coprococcus comes 1.01 | Escherichia coli ED1a 1.02 | Escherichia coli IAI1 0.992 | Eubacterium rectale 1.06 | [1] 1.03 | Lactobacillus gasseri 0.976 | Lactobacillus paracasei 1.08 | Odoribacter splanchnicus 1.07 | [2] 1.05 | Parabacteroides merdae 0.999 | Roseburia intestinalis 1.09 | Streptococcus salivarius 0.966

O=C1c2ccccc2C(=O)N1SC(Cl)(Cl)Cl
inactive: Coprococcus comes 1.01 | Escherichia coli ED1a 0.996 | Escherichia coli IAI1 1.02 | Eubacterium rectale 1.06 | [1] 1.02 | Lactobacillus gasseri 1.01 | Lactobacillus paracasei 0.963 | Odoribacter splanchnicus 1.02 | [2] 1.06 | Parabacteroides merdae 1.05 | Roseburia intestinalis 0.99 | Streptococcus salivarius 1.01

COP(=O)(OC)OC1=C(Cl)C2C=CCC12 (stereo not given)
inactive: Coprococcus comes 0.999 | Escherichia coli ED1a 0.968 | Escherichia coli IAI1 1.03 | Eubacterium rectale 1.01 | [1] 1.04 | Lactobacillus gasseri 0.957 | Lactobacillus paracasei 1.02 | Odoribacter splanchnicus 0.892 | [2] 0.975 | Parabacteroides merdae 1.03 | Roseburia intestinalis 1.04 | Streptococcus salivarius 1.03

CC(C)(C)c1ccc(CCOc2ncnc3ccccc23)cc1
inactive: Coprococcus comes 0.98 | Escherichia coli ED1a 0.976 | Escherichia coli IAI1 0.973 | Eubacterium rectale 0.905 | [1] 0.887 | Lactobacillus gasseri 0.924 | Lactobacillus paracasei 0.942 | Odoribacter splanchnicus 0.834 | Parabacteroides merdae 0.934 | Roseburia intestinalis 0.901 | Streptococcus salivarius 0.975
active: [2] 0.795

CNC(=O)Oc1cc(C)c(S(C)(=O)=O)c(C)c1
inactive: Coprococcus comes 0.98 | Escherichia coli ED1a 0.981 | Escherichia coli IAI1 0.963 | Eubacterium rectale 0.971 | [1] 1.05 | Lactobacillus gasseri 0.999 | Lactobacillus paracasei 1.02 | Odoribacter splanchnicus 1.01 | [2] 1.05 | Parabacteroides merdae 1.02 | Roseburia intestinalis 0.967 | Streptococcus salivarius 0.945

O=C(Cc1ccccc1)N/C(=N\OCC1CC1)c1c(C(F)(F)F)ccc(F)c1F
active: [2] 0.612
inactive: Coprococcus comes 1.01 | Escherichia coli ED1a 0.983 | Escherichia coli IAI1 0.972 | Eubacterium rectale 1.03 | [1] 0.937 | Lactobacillus gasseri 0.842 | Lactobacillus paracasei 0.946 | Odoribacter splanchnicus 0.911 | Parabacteroides merdae 0.877 | Roseburia intestinalis 0.976 | Streptococcus salivarius 0.968

Cc1ccn2nc(S(=O)(=O)Nc3c(F)cccc3F)nc2n1
inactive: Coprococcus comes 0.981 | Escherichia coli ED1a 0.969 | Escherichia coli IAI1 0.965 | Eubacterium rectale 1.1 | [1] 1.1 | Lactobacillus gasseri 0.999 | Lactobacillus paracasei 1.02 | Odoribacter splanchnicus 1.09 | [2] 1.02 | Parabacteroides merdae 1 | Roseburia intestinalis 0.997 | Streptococcus salivarius 0.965

ClC(Cl)=C(c1ccc(Cl)cc1)c1ccc(Cl)cc1
inactive: Coprococcus comes 0.914 | Escherichia coli ED1a 1 | Escherichia coli IAI1 0.986 | Eubacterium rectale 1.02 | [1] 1.03 | Lactobacillus gasseri 0.938 | Lactobacillus paracasei 0.921 | Odoribacter splanchnicus 1.02 | [2] 0.985 | Parabacteroides merdae 0.909 | Roseburia intestinalis 0.945 | Streptococcus salivarius 0.965

CC(C)N(C(=O)CCl)c1ccccc1
inactive: Coprococcus comes 0.961 | Escherichia coli ED1a 0.982 | Escherichia coli IAI1 1.02 | Eubacterium rectale 0.923 | [1] 0.911 | Lactobacillus gasseri 1.17 | Lactobacillus paracasei 0.946 | Odoribacter splanchnicus 0.942 | [2] 0.992 | Parabacteroides merdae 0.982 | Roseburia intestinalis 0.963 | Streptococcus salivarius 1.04

CCCN(CCC)c1c([N+](=O)[O-])cc(S(N)(=O)=O)cc1[N+](=O)[O-]
inactive: Coprococcus comes 0.973 | Escherichia coli ED1a 0.996 | Escherichia coli IAI1 0.973 | Eubacterium rectale 0.894 | [1] 0.9 | Lactobacillus gasseri 0.935 | Lactobacillus paracasei 0.942 | Odoribacter splanchnicus 0.934 | [2] 0.971 | Parabacteroides merdae 0.997 | Roseburia intestinalis 0.961 | Streptococcus salivarius 0.985

CCN(CC)c1nc(C)cc(OP(=S)(OC)OC)n1
inactive: Coprococcus comes 0.982 | Escherichia coli ED1a 1.03 | Escherichia coli IAI1 0.978 | Eubacterium rectale 1.06 | [1] 0.996 | Lactobacillus gasseri 0.984 | Lactobacillus paracasei 0.982 | Odoribacter splanchnicus 0.966 | [2] 0.813 | Parabacteroides merdae 0.962 | Roseburia intestinalis 0.978 | Streptococcus salivarius 0.975
